Reference: PubChem BioAssay (EPA / NIEHS)
Records with an inconclusive call do not appear. Activity calls are given as the source filed them. How the source made its calls: active means hit-call score of the fitted dose curve at least 0.9, where 1 is the maximum; inconclusive means response in the unintended direction; inactive means score below 0.9.

These molecules were tested against human Serotonin, 5-Hydroxytryptamine Receptor 6 (5HT6), HTR6 (gene 3362) (UniProt P50406) (assay: NVS_GPCR_h5HT6: NovaScreen (NVS) G Protein-Coupled Receptor Assay for human Serotonin, 5-Hydroxytryptamine Receptor 6 (5HT6) (AID 2283253)).
Chain of human Serotonin, 5-Hydroxytryptamine Receptor 6 (5HT6), HTR6 (gene 3362) (P50406 whole entry, looked up): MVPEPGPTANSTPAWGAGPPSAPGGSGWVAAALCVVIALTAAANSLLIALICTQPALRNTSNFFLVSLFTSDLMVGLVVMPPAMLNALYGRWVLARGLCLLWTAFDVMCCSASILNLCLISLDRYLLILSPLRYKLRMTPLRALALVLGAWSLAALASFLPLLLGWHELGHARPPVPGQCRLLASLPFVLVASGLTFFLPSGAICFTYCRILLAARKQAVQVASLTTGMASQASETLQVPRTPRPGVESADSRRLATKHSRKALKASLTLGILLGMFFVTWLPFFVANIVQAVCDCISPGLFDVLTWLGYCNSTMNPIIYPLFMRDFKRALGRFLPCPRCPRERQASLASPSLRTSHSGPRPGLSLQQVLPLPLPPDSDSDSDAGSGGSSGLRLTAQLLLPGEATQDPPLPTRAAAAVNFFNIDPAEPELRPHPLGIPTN
In short: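 Radioligand binding to 5HT6 in HEK293-derived membranes, cell-free, 1 h after dosing; bound ligand measured by filter-based scintillation counting. Primary screen in duplicate at 25 uM; actives retested in concentration series.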
`CCCOc1sc(C(=O)N2CCC(c3cc(CN)ccc3F)CC2)c(C)c1Br` was tested, and the AC50 was 8.41 µM (active). For `CCC(=C(c1ccc(O)cc1)c1ccc(OCCN(C)C)cc1)c1ccccc1`, the AC50 was 1.74 µM (active). In the case of `CN1CCN(c2ccccc2/C=C2\SCCN(c3ccc(Cl)c(Cl)c3)C2=O)CC1`, the AC50 is reported as 1.45 µM (active). With `CCCCCCCCCCCCc1ccccc1S(=O)(=O)O` the AC50 was 31.9 µM (active). In the case of `CC(=O)NC1(c2cccc(F)c2)CCN(CC[C@@]2(c3ccc(Cl)c(Cl)c3)CN(c3ccccc3)C(=O)CO2)CC1`, the AC50 is reported as 5.94 µM (active).

The molecules below were run against human Adenosine A1 Receptor (AdoRA1), ADORA1 (gene 134) (UniProt P30542) (assay: NVS_GPCR_hAdoRA1: NovaScreen (NVS) G Protein-Coupled Receptor Assay for human Adenosine A1 Receptor (AdoRA1) (AID 2283254)).
Chain of human Adenosine A1 Receptor (AdoRA1), ADORA1 (gene 134) (P30542 whole entry, looked up): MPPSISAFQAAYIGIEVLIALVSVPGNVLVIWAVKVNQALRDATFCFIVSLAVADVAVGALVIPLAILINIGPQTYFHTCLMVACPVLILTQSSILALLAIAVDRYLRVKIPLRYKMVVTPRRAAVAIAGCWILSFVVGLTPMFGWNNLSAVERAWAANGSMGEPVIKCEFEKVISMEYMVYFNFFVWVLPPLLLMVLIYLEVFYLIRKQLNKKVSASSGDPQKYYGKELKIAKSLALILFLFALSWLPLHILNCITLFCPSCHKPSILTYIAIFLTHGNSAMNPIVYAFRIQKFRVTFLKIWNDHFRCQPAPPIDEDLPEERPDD
In short: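 Hum. cortical membranes + radioligand, cmpd 1 h; filtration, scintillation count. Readout = decrease vs DMSO. Primary 25 uM dup; hits → conc. series.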
`O=C(OCCOCCOC(=O)c1ccccc1)c1ccccc1` was tested, and the AC50 was 5.62 µM (active). With `O=C(O)Cc1cc(I)c(Oc2cc(I)c(O)c(I)c2)c(I)c1` the outcome was “inactive”. For `CC#C[C@]1(O)CC[C@H]2[C@@H]3CCC4=CC(=O)CCC4=C3[C@@H](c3ccc(N(C)C)cc3)C[C@@]21C`, the outcome was “inactive”. In the case of `NC(=O)N1C(=O)C(C(=O)c2cc(Cl)cs2)c2cc(F)c(Cl)cc21` (configuration not stated), the AC50 is reported as 8.46 µM (active). With `CCCOc1sc(C(=O)N2CCC(c3cc(CN)ccc3F)CC2)c(C)c1Br` the AC50 was 17.2 µM (active). For `CCC(=C(c1ccc(O)cc1)c1ccc(OCCN(C)C)cc1)c1ccccc1`, the AC50 was 2.12 µM (active). For `CCN(CC)CCNc1ccc(CNC=O)c2sc3ccc(OC)cc3c(=O)c12`, the AC50 was 3.34 µM (active). With `CCCCCCCC(=O)O` the outcome was “inactive”. In the case of `CCCCCCCCCCCCc1ccccc1S(=O)(=O)O`, the AC50 is reported as 18.1 µM (active). With `CC[C@H](c1ccc(O)cc1)[C@@H](CC)c1ccc(O)cc1` the AC50 was 8.65 µM (active). For `CCCOC(=O)c1ccc(O)cc1`, the AC50 was 11.8 µM (active). `Cc1oc(-c2ccccc2)nc1CCOc1ccc(C[C@H](Nc2ccccc2C(=O)c2ccccc2)C(=O)O)cc1` was tested, and the AC50 was 25 µM (active).
